Experimental data taken from PubChem BioAssay AID435000 (NMMLSC, 2010).
Some of the results follow. Unmarked numbers belong to inactive results.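 Rule for the calls: active = fluorescence response below 15%; inactive = the rest.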

Test: DHE quenching or ROS scavenging interference in aged yeast, artefact control for yeast caloric restriction mimetic project, S. cerevisiae BY4741, flow cytometry (AID 435000);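 note: percent of the mean fluorescence averaged over all compound wells on the plate; lower means stronger quenching of DHE signal or ROS scavenging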
Details: at 10 µM, stronger effect = lower value

| SMILES | fluorescence response |
| --- | --- |
| COc1ccc(NC(C)=O)cc1NC(=O)CN1CCN(c2ccccn2)CC1 | 96.8% |
| Cc1ccc(-c2nn(C(C)(C)C)c3ncnc(N)c23)cc1 | 99.5% |
| Cc1cc2oc(C(=O)Nc3c(C)n(C)n(-c4ccccc4)c3=O)c(C)c2cc1Cl | 95.3% |
| Cc1cc(=O)n2[nH]c(-c3cccc(Cl)c3)cc2n1 | 92.6% |
| COc1ccc(CCNC(=O)c2ccccc2-c2ccccc2C(=O)O)cc1OC | 110% |
| COc1cc(-c2nnn(CC(=O)NCc3ccccc3)n2)cc(OC)c1OC | 99.2% |
| COc1cc(NC(=O)CSc2ccc(-c3cccnc3)nn2)cc(OC)c1 | 123% |
| CC(C)(C)NC(=O)COc1ccc(CNc2ccc3[nH]c(=O)[nH]c3c2)cc1 | 94.4% |
| O=C(CSCc1ccccc1)Nc1ccccc1 | 111% |
| CN1CCN(c2cc3c(cc2F)c(=O)c(C(=O)O)cn3CCF)CC1 | 100% |
| Cc1ccc2cccc(S(=O)(=O)N3CCN(c4ccccc4F)CC3)c2n1 | 104% |
| CCN(CC)c1ccc(NC(=O)CN2CCN(c3ccccn3)CC2)cc1 | 95.7% |
| Cc1ccc(-c2nc(CSCC(=O)NC3CCN(Cc4ccccc4)CC3)c(C)o2)cc1 | 94.6% |
| CCn1c2ccccc2c2cc(CC(N)=O)ccc21 | 105% |
| COc1cccc(NC(=O)NCCN2CCCCC2)c1 | 93.8% |
| CNC(=O)c1cccc2nc3ccccc3nc12 | 105% |
| O=C(O)c1ccc(F)c(S(=O)(=O)Nc2ccccc2)c1 | 90.9% |
| Cc1ccc(-c2nc(CS(=O)CC(=O)N3CCN(c4ncccn4)CC3)c(C)o2)cc1 (configuration not stated) | 95.7% |
| Cc1ccc(NC(=O)Cn2nc(C)c3ccccc3c2=O)c(C)c1 | 110% |
| COC(=O)CNC(=O)c1ccc(OC2CCN(C(=O)C3CC3)CC2)cc1 | 113% |
| CCCC(C)C(=O)OCC(=O)Nc1c(Br)cc(C)cc1Br (configuration not stated) | 89.1% |
| O=C(Nc1ccc(Br)cn1)c1ccc([N+](=O)[O-])cc1Cl | 94% |
